HIF act: HIF pathway transcriptional activation; U2OS HRE-luciferase reporter, luminescence; normalized: DMSO 0%, desferrioxamine 100%; 300,000 tested, 0.32% active; activation, % at 7.5 µM (by protocol); AID 1910;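 active means mean activation of at least 10% of the iron chelator positive control signal, with at least half of replicates also reaching 10%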
AHR act: human AHR activation. P35869. activation, % at 5 µM. 320,000 tested, 2.5% active. AID 2796. AHR-responsive luciferase reporter cells, luminescence; in the data active means activation above about 47%;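 further: 0% = vehicle wells and 100% = reference agonist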
CR mimetic SO: lowers age-related superoxide in aged yeast cells. S. cerevisiae aged cells, superoxide DHE fluorescence; hits give low values. superoxide response (% of plate mean), % at 10 µM. 330,000 tested, 0.18% active;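 active means superoxide response under a set limit, about three screen SD below normal, cut at about 65% in these data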;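 further: yeast aged for seven days with compound at 30 °C before DHE staining; 100% = average MFI of all compound-treated wells on the plate with controls excluded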
PLCg1 inh: PLC-gamma1 (human) inhibition, primary screen; P19174; inhibition, % at 12.2 µM; purified PLC-gamma1, fluorogenic substrate, fluorescence; 370,000 tested, 0.84% active; in the data active means inhibition above about 9.5%
sPLA2-III inh: Inhibits HGIII-sPLA2 liposome hydrolysis, primary screen; Q9NZ20; QFRET BODIPY PC-A2 liposome hydrolysis, fluorescence; inhibition, % at 12.2 µM; 370,000 tested, 0.56% active; AID 743126;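 active means inhibition above mean plus 3 SD of compounds lying within the high and low control bounds, cut at about 19% in these data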;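 further: 0% = median of test compound wells and 100% = no enzyme DMSO wells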
PLCb3 inh: PLC-beta3 (human) inhibition, primary screen; Q01970; Purified PLC-beta3, fluorogenic substrate, fluorescence; inhibition, % at 12.2 µM; 370,000 tested, 0.18% active; AID 720704; in the data active means inhibition above about 11%;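 further: 0% = median of compound wells on plate and 100% = full blocker control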
The depositor's hits bear a star; i = inactive; ? = inconclusive; · = no result given. Compounds with a hit are over-represented: about 3.9% of the library has one in this group of screens.

SMILES	HIF act	AHR act	CR mimetic SO	PLCg1 inh	sPLA2-III inh	PLCb3 inh
COC(=O)CC1N(S(=O)(=O)c2ccc(C)cc2)c2ccccc2C1(C(=O)OC)C(=O)OC (configuration not stated)	·	·	·	2	7	-2
O=C(N/N=C/c1ccco1)c1cc(-c2cccc(Br)c2)nc2ccccc12	0	50*	119	-19	2	-13
COc1ccc(CCNC(=O)COC(=O)c2cc(Cl)nc(Cl)c2)cc1	·	1	101	-2	12	-14
COc1cc(-c2nc3ccccc3s2)ccc1O	3	48*	124	i	-20	i
Cc1ccccc1S(=O)(=O)N1CCCc2nc(-c3ccc(F)cc3)ccc21	·	·	·	1	2	-2
COc1ccc(/C=N/Nc2nc(-c3cccnc3)nc3ccccc23)c(OC)c1	-1	51*	110	-146	-1	-198
Cc1ccc(O)c(NC(=S)NC(=O)c2ccccc2Cl)c1	1	60*	105	1	3	3
CCOC(=O)c1cnn(-c2cc(C)c3ccccc3n2)c1N	0	53*	110	1	1	3
O=C(NCCCN1CCCC1=O)C(=O)NCC1OCCCN1S(=O)(=O)c1ccccc1 (configuration not stated)	·	·	·	-1	-3	2
COc1cc(OC)cc(C(=O)Oc2ccc(/C=N/Nc3nc4ccccc4s3)cc2OC)c1	3	72*	107	-20	9	-19
COc1ccc(N(CCN2C(=O)c3ccccc3C2=O)C(=O)c2cccc([N+](=O)[O-])c2)cc1	0	2	104	4	-9	3
Cc1ccc(S(=O)(=O)NCC(=O)N2CCN(c3ccc(F)cc3)CC2)cc1	0	-2	88	6	-9	-2
O=C(CSC1=NS(=O)(=O)c2cc(F)ccc2N1)NCc1ccccc1Cl	0	-2	96	-3	-6	-8
NC(=O)NC(=O)c1nccnc1C(=O)O	-1	1	97	3	3	-4
Cc1ccc(S(=O)(=O)Nc2cc(C(C(=O)OC(C)C)C(=O)C(F)(F)F)c(O)c3ccccc23)c(C)c1 (configuration not stated)	0	48*	73	-15	-17	-19
COc1ccccc1-c1nnc(Nc2nc3c(OC)cccc3s2)o1	5	111*	101	-305	-31	-227
O=C(CSc1nc2ccccc2nc1N1CCOCC1)NCc1ccc(Cl)cc1Cl	·	·	·	-2	-1	0
CC1CCN(c2nc(-c3cccnc3)nc3scc(-c4ccccc4)c23)CC1	0	15	77	0	2	-3
COc1ccc(CNC(=O)C(CCSC)NS(=O)(=O)c2ccccc2F)cc1 (configuration not stated)	-1	1	92	-1	-4	-5
O=c1oc2ccccc2cc1-c1nc(-c2cccs2)cs1	1	62*	91	-136	-5	-213
Cc1onc(-c2ccccc2)c1-c1n[nH]c(=S)n1-c1ccc(C(=O)O)cc1	0	0	94	3	4	2
CN1CCc2c(sc(NC(=O)C3CCCN3S(=O)(=O)c3ccc(Cl)s3)c2C(N)=O)C1 (configuration not stated)	0	0	95	-10	-29	-19
O=c1[nH]c(=O)n(C(c2ccccc2)(c2ccccc2)c2ccccc2)cc1N(CCO)CCO	·	·	·	0	7	5
CC(C)(C)c1ccc(OCC(O)CN2CCOCC2)cc1 (configuration not stated)	0	-1	88	3	-1	-5
COc1ccc(OC)c(NC(=O)Cn2cc(C=O)c3ccccc32)c1	-1	1	97	1	3	-9
SMILES	HIF act	AHR act	CR mimetic SO	PLCg1 inh	sPLA2-III inh	PLCb3 inh
Cc1ccc(OCC(=O)NNC(=O)c2ccc(NC(=O)C3CC3)cc2)c(C)c1	0	15	95	-4	-6	-13
C/C(=N\O)c1ccc(Cl)c(Cl)c1	0	-3	98	·	·	·
C[C@@H]1CN([C@H](C)CO)C(=O)CCCn2nncc2CO[C@H]1CN(C)Cc1cccc(O)c1	·	·	·	-1	7	0
COc1ccccc1NCc1nc2ccccc2n1C	·	·	·	0	2	0
COc1ccc(NC(=S)Nc2ccccn2)c(OC)c1	?	33	86	2	10	2
Cc1ccc(OCCCCn2ccnc2)c([N+](=O)[O-])c1	0	61*	87	0	-11	4
C/C(=N\Nc1nc2ccccc2[nH]1)c1ccccn1	179*	30	121	-7	5	-13
COc1ccc(NCN2C(=O)C3C4C=CC(C4)C3C2=O)cc1 (configuration not stated)	0	0	100	3	0	4
CCCCCCn1c(-c2ccc(Cl)cc2Cl)csc1=Nc1ccccc1	·	·	·	-2	1	2
COc1ccc(C(=O)N/N=C(\c2ccccc2)c2ccccn2)cc1	49*	15	95	5	3	3
COc1cc2c(cc1OC)CN(CC(=O)Nc1ccc(F)cc1F)CC2	0	1	116	-12	2	-23
O=C(Nc1nc2c(s1)CCCC2)c1cc(-c2ccc3c(c2)OCO3)nc2ccccc12	1	57*	97	·	·	·
Cc1ccnc(NC(=O)/C=C/c2ccccc2[N+](=O)[O-])c1	0	72*	109	0	-4	-1
c1ccc(Nc2nc3ccccc3n3nnnc23)cc1	3	33	96	-31	-7	-43
Brc1ccc2ncnc(Nc3cccc4ccccc34)c2c1	-1	59*	85	-9	7	-15
CC1CCN(c2c3c(nc4ncnn24)CCCC3)CC1	·	·	·	-2	0	-4
O=C(NCCc1csc(-c2cccnc2)n1)c1ccc(Br)o1	0	65*	93	-6	-1	-3
O=C(Nc1c(-c2ccccc2)nc2ncccn12)c1ccccc1	·	·	·	-216	1	-306
O=C(CSc1ccsc1[N+](=O)[O-])NCCc1ccccc1	0	48*	117	0	1	-1
CC1(C)C2CC=C(/C=N/NC(=S)Nc3cccnc3)C1C2 (configuration not stated)	1	65*	102	1	12	4
COc1ccc(OC)c(NC(=O)c2cnn(-c3ccccc3)c2C)c1	0	76*	88	3	2	2
Cc1ccc(NC(=O)c2ccc(Cl)c(S(=O)(=O)NCC3CCCO3)c2)c(O)c1 (configuration not stated)	-24	62*	93	-1	-25	-11
Cc1cc(NC(=O)c2cccc(Br)c2)n[nH]1	3	73*	112	0	-2	2
CN(CC(=O)Nc1ccc(Cl)c(Cl)c1)C(=O)c1cccc2cccnc12	·	9	79	-7	-8	-16
CCn1c(SCC(=O)c2ccc3ccccc3c2)nnc1-c1ccco1	-1	78*	90	-1	-28	-1
CCOC(=O)c1c(NC(=O)C(C)NCc2ccco2)sc2c1CCC(C)C2 (configuration not stated)	1	51*	106	0	-12	-1
